In PubChem BioAssay (EPA / NIEHS):
Values joined by “and” are separate entries in the source; they are usually repeats but may differ in a detail not shown here. Identical values can stand only once. A structure can be active in one record and inactive in another. Active and inactive are the calls of the source. How the source made its calls: active means hit-call score of the fitted dose curve at least 0.9, where 1 is the maximum; inactive means score below 0.9.

Key:
Conditions in all cases: mRNA level, 48 h; actives raise or lower the signal
[1] = read-out: Cytochrome P450 (CYP2B6), CYP2B6 (gene 1555); experiment: LTEA_HepaRG_CYP2B6: Life Technologies and Expression Analysis (LTEA) Assay for Cytochrome P450 (CYP2B6) using HepaRG (AID 2283481)
Procedure, shortened: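 Differentiated human HepaRG cells in serum-free induction medium, dosed in duplicate for 48 h over 8 half-log concentrations topping at 100 uM (0.5% DMSO). CYP2B6 mRNA measured by TaqMan qRT-PCR, normalized to ACTB, GAPDH, POLR2A; bidirectional fit versus DMSO.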

[2] = read-out: Cytochrome P450 2C19 (Homo sapiens) (UniProt P33261); experiment: LTEA_HepaRG_CYP2C19: Life Technologies and Expression Analysis (LTEA) Assay for CYP2C19 using HepaRG (AID 2283482)
Procedure, shortened: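 Differentiated HepaRG cells in serum-free induction medium exposed 48 h in duplicate, 8 concentrations from 100 uM by half-log steps in 0.5% DMSO. CYP2C19 mRNA measured by TaqMan qRT-PCR, normalized to ACTB, GAPDH, POLR2A. Bidirectional fit versus DMSO.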

CYP2C8 (gene 1558) = experiment: LTEA_HepaRG_CYP2C8: Life Technologies and Expression Analysis (LTEA) Assay for CYP2C8 using HepaRG (AID 2283483)
Procedure, shortened: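 Differentiated HepaRG cells in serum-free induction medium exposed 48 h in duplicate to 8 half-log concentrations from 100 uM in 0.5% DMSO. CYP2C8 mRNA by qRT-PCR normalized to ACTB, GAPDH, POLR2A; bidirectional fit versus DMSO.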

CYP2C9 (gene 1559) = experiment: LTEA_HepaRG_CYP2C9: Life Technologies and Expression Analysis (LTEA) Assay for CYP2C9 using HepaRG (AID 2283484)
Procedure, shortened: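 Differentiated human HepaRG cells in serum-free induction medium were exposed 48 h to chemicals in 8-point half-log series from 100 uM (0.5% DMSO), in duplicate. CYP2C9 mRNA was measured by qRT-PCR, normalized to ACTB/GAPDH/POLR2A, with bidirectional fitting versus DMSO.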

CYP2E1 (gene 1571) = experiment: LTEA_HepaRG_CYP2E1: Life Technologies and Expression Analysis (LTEA) Assay for CYP2E1 using HepaRG (AID 2283485)
Procedure, shortened: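 HepaRG cells in serum-free induction medium exposed 48 h to test chemicals, 8 half-log concentrations up to 100 uM in 0.5% DMSO, duplicate. CYP2E1 mRNA by qRT-PCR, normalized to ACTB, GAPDH, POLR2A; bidirectional fit versus DMSO.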

CYP4A11 (gene 1579) = experiment: LTEA_HepaRG_CYP4A11: Life Technologies and Expression Analysis (LTEA) Assay for CYP4A11 using HepaRG (AID 2283486)
Procedure, shortened: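 Differentiated HepaRG cells, 48 h after plating, exposed in duplicate for 48 h to 8 half-log concentrations up to 100 uM in 0.5% DMSO in serum-free induction medium. CYP4A11 mRNA measured by TaqMan qRT-PCR, normalized to ACTB, GAPDH and POLR2A.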

[3] = read-out: Cytochrome P450 3A4 (Homo sapiens) (UniProt P08684); experiment: LTEA_HepaRG_CYP3A4: Life Technologies and Expression Analysis (LTEA) Assay for CYP3A4 using HepaRG (AID 2283487)
Procedure, shortened: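 In a human hepatic line (HepaRG), duplicate wells were treated 48 h with up to 100 uM chemical in half-log dilutions. Endpoint: CYP3A4 mRNA induction or loss relative to 0.5% DMSO vehicle, by qRT-PCR.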

[4] = read-out: DNA damage-inducible transcript 3 (DDIT3), DDIT3 (gene 1649); experiment: LTEA_HepaRG_DDIT3: Life Technologies and Expression Analysis (LTEA) Assay for DNA damage-inducible transcript 3 (DDIT3) using HepaRG (AID 2283488)
Procedure, shortened: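 Differentiated human HepaRG cells in serum-free induction medium were exposed in duplicate for 48 h to 8 concentrations (top 100 uM, half-log steps, 0.5% DMSO). DDIT3 mRNA measured by TaqMan qRT-PCR, normalized to ACTB/GAPDH/POLR2A; bidirectional fit versus DMSO.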

[5] = read-out: Pro-epidermal growth factor (Homo sapiens) (UniProt P01133); experiment: LTEA_HepaRG_EGF: Life Technologies and Expression Analysis (LTEA) Assay for Epidermal growth factor (EGF) using HepaRG (AID 2283489)
Procedure, shortened: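 HepaRG cells (~100,000/well, 48 h pre-culture) exposed in duplicate for 48 h in serum-free induction medium to 8 half-log concentrations up to 100 uM in 0.5% DMSO. EGF mRNA by qRT-PCR, normalized to ACTB/GAPDH/POLR2A; bidirectional fit versus DMSO.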

[6] = read-out: Early growth response protein 1 (EGR1) transcription factor, EGR1 (gene 1958); experiment: LTEA_HepaRG_EGR1: Life Technologies and Expression Analysis (LTEA) Assay for Early growth response protein 1 (EGR1) transcription factor using HepaRG (AID 2283490)
Procedure, shortened: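 Differentiated HepaRG cells in serum-free induction medium exposed 48 hours, duplicate, to 8 half-log concentrations up to 100 uM in 0.5% DMSO. EGR1 mRNA measured by TaqMan qRT-PCR, normalized to ACTB, GAPDH, POLR2A; bidirectional fit versus DMSO.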

[7] = read-out: Ezrin (EZR), EZR (gene 7430); experiment: LTEA_HepaRG_EZR: Life Technologies and Expression Analysis (LTEA) Assay for Ezrin (EZR) using HepaRG (AID 2283491)
Procedure, shortened: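 Gain or loss of EZR mRNA is scored relative to 0.5% DMSO in human HepaRG cultures treated 48 h with test chemicals in duplicate, eight half-log concentrations from 100 uM.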

[8] = read-out: Cytochrome P450 3A7 (Homo sapiens) (UniProt P24462); experiment: LTEA_HepaRG_CYP3A7: Life Technologies and Expression Analysis (LTEA) Assay for CYP3A7 using HepaRG (AID 2283492)
Procedure, shortened: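 Differentiated HepaRG cells in serum-free induction medium exposed 48 h in duplicate to 8-point half-log series from 100 uM top in 0.5% DMSO. CYP3A7 mRNA by qRT-PCR, normalized to ACTB/GAPDH/POLR2A, bidirectional fit versus DMSO.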

CYP3A5 (gene 1577) = experiment: LTEA_HepaRG_CYP3A5: Life Technologies and Expression Analysis (LTEA) Assay for CYP3A5 using HepaRG (AID 2283493)
Procedure, shortened: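 Differentiated HepaRG cells in serum-free induction medium were dosed 48 h with test chemicals (8-point half-log series, top 100 uM, 0.5% DMSO, duplicate). CYP3A5 mRNA measured by qRT-PCR, normalized to ACTB, GAPDH, POLR2A; bidirectional fit versus DMSO.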

[9] = read-out: Fatty Acid-Binding Protein 1 (FABP1), FABP1 (gene 2168); experiment: LTEA_HepaRG_FABP1: Life Technologies and Expression Analysis (LTEA) Assay for Fatty Acid-Binding Protein 1 (FABP1) using HepaRG (AID 2283494)
Procedure, shortened: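 Differentiated human HepaRG cells exposed 48 h in serum-free induction medium to eight half-log concentrations up to 100 uM (0.5% DMSO), duplicate. FABP1 mRNA by qRT-PCR, normalised to ACTB, GAPDH, POLR2A; bidirectional fitting against DMSO.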

[10] = read-out: Cytochrome P450 4A22 (Homo sapiens) (UniProt Q5TCH4); experiment: LTEA_HepaRG_CYP4A22: Life Technologies and Expression Analysis (LTEA) Assay for Cytochrome P450 4A22 (CYP4A22) using HepaRG (AID 2283495)
Procedure, shortened: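 Differentiated HepaRG cells in serum-free induction medium exposed 48 h in duplicate to eight half-log concentrations up to 100 uM in 0.5% DMSO. CYP4A22 mRNA quantified by TaqMan qRT-PCR, normalized to ACTB, GAPDH and POLR2A; bidirectional fit versus DMSO.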

[11] = read-out: Cytochrome P450 7A1 (Homo sapiens) (UniProt P22680); experiment: LTEA_HepaRG_CYP7A1: Life Technologies and Expression Analysis (LTEA) Assay for Cytochrome P450 7A1 (CYP7A1) using HepaRG (AID 2283496)
Procedure, shortened: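 Gene expression endpoint in human HepaRG liver cells treated for 48 h with test chemicals (up to 100 uM, 0.5% DMSO). Values come from bidirectional concentration-response fitting versus DMSO.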

[12] = read-out: Glutathione S-Transferase (GSTA2), GSTA2 (gene 2939); experiment: LTEA_HepaRG_GSTA2: Life Technologies and Expression Analysis (LTEA) Assay for Glutathione S-Transferase (GSTA2) using HepaRG (AID 2283497)
Procedure, shortened: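 Differentiated human HepaRG cells were exposed in duplicate for 48 h in serum-free induction medium, 8 points from 100 uM top in half-log steps, 0.5% DMSO. GSTA2 mRNA was measured by TaqMan qRT-PCR, normalized to ACTB, GAPDH and POLR2A; bidirectional fit versus DMSO.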

[13] = read-out: Glutamate-cysteine ligase catalytic (GCLC), GCLC (gene 2729); experiment: LTEA_HepaRG_GCLC: Life Technologies and Expression Analysis (LTEA) Assay for Glutamate-cysteine ligase catalytic (GCLC) using HepaRG (AID 2283498)
Procedure, shortened: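 Differentiated HepaRG cells exposed 48 h in serum-free induction medium, eight-point half-log series topping at 100 uM in 0.5% DMSO, duplicates. GCLC mRNA by qRT-PCR normalized to ACTB, GAPDH and POLR2A, fitted bidirectionally versus DMSO.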

[14] = read-out: growth arrest and DNA damage 45 (GADD45G), GADD45G (gene 10912); experiment: LTEA_HepaRG_GADD45G: Life Technologies and Expression Analysis (LTEA) Assay for growth arrest and DNA damage 45 (GADD45G) using HepaRG (AID 2283499)
Procedure, shortened: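 Differentiated human HepaRG cells, 48 h post-plating, exposed 48 h in serum-free induction medium to 8 half-log concentrations (top 100 uM, 0.5% DMSO) in duplicate. GADD45G mRNA measured by Fluidigm TaqMan qRT-PCR, normalized to ACTB, GAPDH, POLR2A; bidirectional fit versus DMSO.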

[15] = read-out: Glutamate-cysteine ligase regulatory (GCLM), GCLM (gene 2730); experiment: LTEA_HepaRG_GCLM: Life Technologies and Expression Analysis (LTEA) Assay for Glutamate-cysteine ligase regulatory (GCLM) using HepaRG (AID 2283500)
Procedure, shortened: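 Differentiated human HepaRG cells exposed 48 h in serum-free induction medium to 8-point half-log concentrations (top 100 uM, 0.5% DMSO), in duplicate. GCLM mRNA quantified by qRT-PCR, normalized to ACTB, GAPDH, POLR2A; bidirectional fitting versus DMSO.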

Measured: AC50

Sequence of Cytochrome P450 2C19 (Homo sapiens) (P33261 whole entry, looked up): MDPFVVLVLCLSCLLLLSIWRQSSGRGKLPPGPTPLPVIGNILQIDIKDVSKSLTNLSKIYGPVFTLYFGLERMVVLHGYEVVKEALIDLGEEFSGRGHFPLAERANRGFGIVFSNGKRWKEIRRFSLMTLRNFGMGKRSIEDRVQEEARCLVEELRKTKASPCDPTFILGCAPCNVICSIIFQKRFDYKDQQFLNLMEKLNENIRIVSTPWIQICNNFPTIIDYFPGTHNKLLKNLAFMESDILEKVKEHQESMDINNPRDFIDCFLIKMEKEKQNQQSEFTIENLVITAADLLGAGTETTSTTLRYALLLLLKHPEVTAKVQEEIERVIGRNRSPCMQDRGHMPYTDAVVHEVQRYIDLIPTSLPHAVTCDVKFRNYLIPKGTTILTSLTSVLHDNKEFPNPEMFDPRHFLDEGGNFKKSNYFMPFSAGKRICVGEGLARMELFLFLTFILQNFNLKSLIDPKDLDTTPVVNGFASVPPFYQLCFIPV
Sequence of Cytochrome P450 3A7 (Homo sapiens) (P24462 whole entry, looked up): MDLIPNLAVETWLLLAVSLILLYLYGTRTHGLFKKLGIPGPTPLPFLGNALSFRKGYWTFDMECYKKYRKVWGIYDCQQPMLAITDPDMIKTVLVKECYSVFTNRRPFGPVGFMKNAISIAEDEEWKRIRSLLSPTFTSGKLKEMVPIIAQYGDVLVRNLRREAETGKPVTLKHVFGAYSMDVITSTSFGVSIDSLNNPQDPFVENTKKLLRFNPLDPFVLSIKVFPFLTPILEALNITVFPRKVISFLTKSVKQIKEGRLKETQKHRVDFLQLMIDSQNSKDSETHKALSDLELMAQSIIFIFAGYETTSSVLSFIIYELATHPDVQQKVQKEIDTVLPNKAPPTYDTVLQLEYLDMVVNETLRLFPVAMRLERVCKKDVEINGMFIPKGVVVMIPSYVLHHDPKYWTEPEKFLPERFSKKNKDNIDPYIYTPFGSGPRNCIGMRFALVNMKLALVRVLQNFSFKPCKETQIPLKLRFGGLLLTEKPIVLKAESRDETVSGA
Sequence of Cytochrome P450 3A4 (Homo sapiens) (P08684 whole entry, looked up): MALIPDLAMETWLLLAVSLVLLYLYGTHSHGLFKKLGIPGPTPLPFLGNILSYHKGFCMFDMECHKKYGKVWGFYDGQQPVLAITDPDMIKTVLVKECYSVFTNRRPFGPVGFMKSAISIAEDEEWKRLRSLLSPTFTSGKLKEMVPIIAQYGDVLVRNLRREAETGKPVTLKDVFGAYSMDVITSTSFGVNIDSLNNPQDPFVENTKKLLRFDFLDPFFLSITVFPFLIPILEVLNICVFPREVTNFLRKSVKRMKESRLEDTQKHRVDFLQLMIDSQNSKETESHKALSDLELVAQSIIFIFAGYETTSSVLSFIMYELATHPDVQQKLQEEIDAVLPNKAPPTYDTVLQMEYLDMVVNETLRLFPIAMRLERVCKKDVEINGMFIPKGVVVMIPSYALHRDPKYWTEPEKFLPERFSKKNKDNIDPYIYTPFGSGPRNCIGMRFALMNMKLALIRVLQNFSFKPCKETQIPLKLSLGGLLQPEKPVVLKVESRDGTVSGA

CCNc1nc(Cl)nc(NC(C)C)n1
active: [1] 2.34 µM | [2] 15.2 µM | CYP2C8 (gene 1558) 31.5 µM | CYP2E1 (gene 1571) 16.6 µM | CYP4A11 (gene 1579) 50 µM | [3] 15.7 µM | [10] 50 µM
inactive: all other assays above

CC(C)C1(C)N=C(c2nc3ccccc3cc2C(=O)O)NC1=O (centres undefined)
active: [1] 6.39 µM | [2] 14.1 µM | [3] 18.8 µM
inactive: all other assays above

C=CCC1=C(C)C(OC(=O)C2C(C=C(C)C)C2(C)C)CC1=O (centres undefined)
active: [1] 12.1 µM and 90.6 µM and 11.7 µM | [2] 91.5 µM | CYP2C8 (gene 1558) 85.6 µM | CYP2C9 (gene 1559) 87.4 µM | CYP2E1 (gene 1571) 70.6 µM and 76.7 µM and 60.9 µM | CYP4A11 (gene 1579) 93.2 µM and 95.2 µM | [6] 64.1 µM and 71.1 µM and 50 µM | [9] 50 µM and 44.6 µM | [10] 84.3 µM and 94.1 µM and 90.4 µM | [11] 3.67 µM and 72.6 µM and 19.4 µM | [12] 84.3 µM
inactive: [2] | CYP2C8 (gene 1558) | CYP2C9 (gene 1559) | [3] | [4] | [5] | [7] | [8] | CYP3A5 (gene 1577) | [12] | [13] | [14] | [15]

COC(=O)N(OC)c1ccccc1COc1ccn(-c2ccc(Cl)cc2)n1
inactive: CYP4A11 (gene 1579) | [6] | [7]
active: [1] 78.1 µM | [2] 77.8 µM | CYP2C8 (gene 1558) 77.9 µM | CYP2C9 (gene 1559) 74.7 µM | CYP2E1 (gene 1571) 34.1 µM | [3] 78.5 µM | [4] 60.9 µM | [5] 12.1 µM | [8] 74 µM | CYP3A5 (gene 1577) 87 µM | [9] 80.4 µM | [10] 15.8 µM | [11] 71.9 µM | [12] 78.7 µM | [13] 80.8 µM | [14] 79.5 µM | [15] 50 µM
